Data on 62 molecules can be found in PubChem BioAssay AID1628 (Sanford-Burnham Center for Chemical Genomics, 2009).

The whole screen tested about 190,000 compounds, of which about 930 (0.49%) were called active. The list shows a part of the results. Entries with a potency or affinity are not part of this list. Values without a mark were called inactive.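 Rule for the calls: active = z-score of insulin promoter reporter brightness in nuclei below -3 at 5 µM, with at least 500 cells counted; inconclusive = wells with under 500 cells, flagged as toxic or sparse; inactive = the rest.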

This assay is described as follows: decrease of insulin promoter-GFP reporter – imaging, high-content screening, mouse beta cells (AID 1628). The settings on record: MIN6 insulin promoter GFP reporter, at 5 µM, hits give low values.
Regarding `COc1ccc(-c2cnn3c4c(c(C)nc23)CCN4C2CCCC2)cc1OC`, the z-score is -4.71 (active).

On to `O=C(NCCN1CCCC1)C1(S(=O)(=O)c2ccc(Cl)cc2)CC1`, for which the z-score was 3.06.

As to `Cc1cccc(NC(=O)C2CCCN(C(=O)NC3CCCCC3)C2)c1C` (configuration not stated), the z-score was -3.03 (active).

In the case of `Cc1cccc2cc3c(N)c(C(=O)N4CCc5ccccc54)sc3nc12`, the z-score was 4.42.

Consider `O=c1[nH]c(-c2ccccn2)nc2sc(-c3ccccc3)cc12`, for which the z-score is -6.56 (active).

In the case of `S=C(Nc1ccc(Oc2ccc(NC(=S)NC3CCCCC3)cc2)cc1)NC1CCCCC1`, the z-score is -5.62 (active).

On to `C[n+]1cc(C(=O)N2CCCCC2)ccc1/C=C/c1c[nH]c2ccccc12`, for which the z-score was 3.95.

Take `N#Cc1c(-c2ccco2)cc(C2CC2)nc1SCC(=O)c1ccccc1`: the z-score was 5.22.

As to `COc1cccc(S(=O)(=O)NCc2ccc(C(=O)Nc3ccc(Cl)c(Cl)c3)cc2)c1`, the z-score was 3.13.

In the case of `Cc1nc(CN(C)C(=O)c2cc(COc3ccc4ncccc4c3)on2)cs1`, the z-score was -5.59 (active).

`Cc1ccccc1N1C(=O)CC(c2c[nH]c3ccccc23)C1=O` (configuration not stated): the z-score was 3.5.

Regarding `Cc1noc(C)c1COC(=O)c1ccc(S(=O)(=O)NCc2ccco2)cc1`, the z-score is -4.22 (active).

Consider `CCCCN1C(=O)/C(=C/C=C2\SCCN2C)SC1=S`, for which the z-score is 13.8.

`Cc1cc2c(=O)n(Cc3ccco3)c(SCC(=O)c3ccc(Cl)s3)nc2s1`: the z-score is -9.67 (active).

Take `c1ccc(CN2CCN(c3nc(NCc4ccco4)c4ccccc4n3)CC2)cc1`: the z-score was -3.17 (active).

`Cc1cccc(NC(=S)NNC(=O)c2csc(C(C)C)c2)c1`: the z-score was 1.31.

Regarding `CC(=O)Cc1cc(O)c2ccccc2c1OC(=O)c1ccc(Br)cc1`, the z-score is 8.75.

As to `O=[N+]([O-])c1ccc2c(c1)C(N1CCOCC1)/C(=C/COc1ccc3ccccc3c1Br)O2` (configuration not stated), the z-score is -5.36 (active).

For the molecule `Cc1ccc(-n2c3c(c(=O)[nH]c2=O)C(C(F)(F)F)(C(F)(F)F)NC(=O)N3)cc1`, the z-score was 3.01.

Consider `COc1ccc2c(c1)C(=O)OC2CC(=O)O` (configuration not stated), for which the z-score was 0.37.

As to `COC(=O)c1c[nH]n2c(=O)c(Cc3ccc(F)cc3Cl)c(C)nc12`, the z-score was 3.42.

`CC(C)(C)NC(=O)N1CCC(CO)(Cc2ccccc2Cl)CC1`: the z-score is -3.59 (active).

As for `O=C(CNC(=O)c1ccco1)OCC(=O)c1ccccc1`, the z-score was 4.35.

Turning to `N#C/C(=C/c1ccc(N2CCCCC2)o1)C(=O)NCCc1c[nH]c2ccccc12`, the z-score is 17.5.

Regarding `CC(=O)c1ccc2cccc3c2c1N=CN3C`, the z-score was 3.38.

`Cc1ccc(C(C)C)c(OCc2nn(CC(=O)c3ccc(Cl)cc3)c3[n+]2CCCCC3)c1`: the z-score is -4.3 (active).

In the case of `O=C(Nc1ccc(F)cc1)Nc1cc(OCC(F)(F)F)cc(OCC(F)(F)F)c1`, the z-score is -3.21 (active).

For `COc1cnc(-c2ccccn2)nc1NC(C)C`, the z-score was -4.73 (active).

In the case of `Nc1c(C(=O)N/N=C/c2ccccc2Cl)oc2nc(-c3ccccc3)cc(-c3ccco3)c12`, the z-score is 6.17.

As for `CCC(C)(C(=O)NC1CCCC1)N(C(=O)CNC(C)=O)c1ccccc1` (configuration not stated), the z-score was 3.46.

As to `CCOc1ccc(NC(=O)N2CCCC2C(=O)NCC2CCCO2)cc1` (configuration not stated), the z-score was -3.14 (active).

Regarding `CCOC(=O)C1C(=O)C=C(c2cccc(NS(C)(=O)=O)c2)CC1c1ccco1` (configuration not stated), the z-score is -3.47 (active).

With `N#C/C(=C/c1ccc(N2CCOCC2)o1)c1ccc(Cl)cc1`, the z-score is 7.33.

Consider `CCN1C(=O)CSc2ccc(C(=O)NCc3ccccc3OC)cc21`, for which the z-score is 3.1.

Regarding `CC(C)OC(=O)CN1C(=O)S/C(=C/c2ccc(N3CCCCC3)o2)C1=O`, the z-score was 6.58.

In the case of `COc1ccc(-n2c(C)cc(C(=O)CSc3nn4c(=O)c(C(C)(C)C)nnc4s3)c2C)cc1`, the z-score is -4.21 (active).

For the molecule `COc1ccc(NC(=O)CSc2ncccc2C(=O)OC(C)C)cc1OC`, the z-score was -5.26 (active).

As to `CCN1/C(=C/C(C)=C/c2sc3ccccc3[n+]2CC)Sc2ccccc21`, the z-score is -3.52 (active).

As for `CC1CCc2c(sc3nn[nH]c(=O)c23)C1` (configuration not stated), the z-score was 4.24.

In the case of `CN(C)C(=O)C12CCC(C)(c3nc4ccccc4nc31)C2(C)C` (configuration not stated), the z-score is 3.42.

As for `CCN(C(=O)CSc1nc2cc(C(=O)OC)ccc2c(=O)n1Cc1ccco1)c1cccc(C)c1`, the z-score is 4.54.

Turning to `O=c1[nH]c2ccccc2c(O)c1O`, the z-score was -0.06.

For `COc1ccc(C2C(Oc3ccccc3C)C(=O)N2Cc2ccc(F)cc2)cc1OC` (configuration not stated), the z-score is -5.19 (active).

For `COc1ccccc1NS(=O)(=O)c1cc(NC(=O)c2ccc(=O)[nH]c2)ccc1N1CCOCC1`, the z-score was -4.48 (active).

With `Cc1cc(Cl)cc(C)c1OCCCCn1ccnc1`, the z-score was -4.53 (active).

On to `CN(CCCNC(=O)CN1C(=O)CC(C)(C)S(=O)(=O)c2ccccc21)C1CCCCC1`, for which the z-score was 3.03.

Take `CN(C)c1ccc(/C=C2\SC(=O)N(CCc3nnc(N)s3)C2=O)cc1`: the z-score is 3.27.

For `COc1ccc(C2C(C(=O)c3ccccc3)=C(C)Nc3nc4ccccc4n32)c(OC)c1` (configuration not stated), the z-score was 3.79.

In the case of `O=c1[nH]c(CN2CCN(Cc3ccc4c(c3)OCO4)CC2)nc2sc3c(c12)CCC3`, the z-score was 3.55.

Turning to `O=C(c1ccco1)N1CCN(C(=O)c2cc3sccc3n2Cc2ccccc2)CC1`, the z-score is -3.22 (active).

For the molecule `Cc1cc(Cl)ccc1OCC(=O)OCC(=O)Nc1ccc(F)c([N+](=O)[O-])c1`, the z-score was -5.99 (active).

For `COc1cc(N2CCCC2)c(OC)cc1/C=c1/sc2nc3ccccc3n2c1=O`, the z-score was 16.8.

For the molecule `COc1ccc(C)cc1NC(=O)COC(C)=O`, the z-score was 3.48.

For `CCN(CCNC(=O)C1CCCN(S(=O)(=O)CC)C1)c1ccccc1` (configuration not stated), the z-score was 3.08.

`CCc1cc(C(=O)OC)c(NC(=O)CC2Sc3ccc(C(F)(F)F)cc3NC2=O)s1` (configuration not stated): the z-score is 3.33.

Regarding `CCn1c(=NC(=O)c2ccc(S(=O)(=O)N(C)C)cc2)sc2cccc(OC)c21`, the z-score is -5.14 (active).

Regarding `COc1ccc(-c2cc(C(=O)Nc3cc(S(=O)(=O)N4CCOCC4)ccc3N3CCOCC3)c3ccccc3n2)cc1`, the z-score is -3.45 (active).

In the case of `CSc1nsc(/C=C/Nc2ccc(C)cc2)c1C#N`, the z-score is 3.5.

`Oc1ccc(CN2CCC(Cc3ccccc3)CC2)c2cccnc12`: the z-score was -5.12 (active).

As to `CN(C)S(=O)(=O)Oc1cccc(C(=O)Nc2ccc([N+](=O)[O-])cc2)c1`, the z-score is 3.38.

With `N#C/C(=C\c1ccc(N2CCOCC2)o1)C(=O)NCCc1ccccc1`, the z-score was 4.72.

Turning to `CCOC(=O)CN1C(=O)S/C(=C/c2ccc(N3CCCCC3)o2)C1=O`, the z-score is 5.8.
